Results from PubChem BioAssay (NCI).
About 79,000 compounds went through this panel and 15% of them were active in at least one assay; those are over-represented in the sample as a whole. Active and inactive are the calls of the source. No stated cut-off is given here; in the data, active means growth inhibition above about 70%; inactive means the rest.

Experiments:
[1] = NCI Yeast Anticancer Drug Screen. Data for the rad50 strain (AID 155);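 further: 0% = growth of vehicle-only cultures of the same strain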; conditions: S. cerevisiae rad50 strain growth inhibition; at 50.0 µM; stronger effect = higher value
Summary of the method: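 DNA repair mutant yeast, compound exposure, growth read-out; inhibition is taken relative to vehicle.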

[2] = NCI Yeast Anticancer Drug Screen. Data for the mec2-1 strain (AID 157); conditions: S. cerevisiae mec2-1 strain, at 50.0 µM, stronger effect = higher value
Summary of the method: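 Cells of the genetically defined mec2-1 yeast strain are incubated with test compound. Inhibition of growth is calculated against vehicle-treated controls.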

[3] = NCI Yeast Anticancer Drug Screen. Data for the sgs1 mgt1 strain (AID 161);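 further: 0% = growth of cultures given vehicle only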; conditions: S. cerevisiae sgs1 mgt1 strain, at 50.0 µM, stronger effect = higher value
Summary of the method: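 Read-out: growth inhibition vs vehicle controls. Cells: mutant yeast strain deficient in DNA damage repair.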

[4] = NCI Yeast Anticancer Drug Screen. Data for the cln2 rad14 strain (AID 165);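 further: 0% = growth equal to vehicle treated cultures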; conditions: S. cerevisiae cln2 rad14 strain, at 50.0 µM, stronger effect = higher value
Summary of the method: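 The screen exposed genetically defined yeast (cln2 rad14) to test compounds and scored growth inhibition relative to vehicle-treated controls.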

[5] = NCI Yeast Anticancer Drug Screen. Data for the bub3 strain (AID 167); conditions: S. cerevisiae bub3 mutant strain, at 50.0 µM, stronger effect = higher value
Summary of the method: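 In this screen, a yeast mutant lacking normal mitotic checkpoint function is challenged with compound. Relative growth versus vehicle gives the inhibition value.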

[6] = NCI Yeast Anticancer Drug Screen. Data for the mlh1 rad18 strain (AID 175); conditions: S. cerevisiae mlh1 rad18 strain growth inhibition; at 50.0 µM; stronger effect = higher value
Summary of the method: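 Compound-treated yeast growth, normalised to vehicle controls. Strain bears defined DNA repair mutations.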

Measured: growth inhibition

c1ccc2c(c1)Cc1ccc3ccccc3c1-2
inactive: [1] 56% | [2] 28.7% | [3] 34.4% | [4] 35.8% | [5] 64.3% | [6] 35.1%

O=C(CCCl)NNC1=NCCCN1
inactive: [1] 2.5% | [2] -14.3% | [3] -15.4% | [4] 23.2% | [5] -4.35% | [6] -0.05%

CCCCNC(=O)C1CCC(CC2CCCCC2)CC1 (centres undefined)
inactive: [1] 22.8% | [2] 28.7% | [3] 12.5% | [4] -3.3% | [5] 18.4% | [6] 10.6%

COc1cc(C(=O)n2c(=O)oc(=O)c3cc([N+](=O)[O-])ccc32)cc(OC)c1OC
inactive: [1] -15.4% | [2] -6.15% | [3] -16.4% | [4] -6.65% | [5] 1.6% | [6] 2.2%

Cc1oc2ccccc2c(=O)c1CO
inactive: [1] -12.6% | [2] 13.2% | [3] 2% | [4] -9.85% | [5] -11.1% | [6] -12.2%

CCN(CC)c1ccc(N=C2C=CC(=O)C(NC(C)=O)=C2)c(C)c1
inactive: [1] -13.2% | [2] -24.8% | [3] 29.2% | [4] -8.15% | [5] 14.1% | [6] 13.3%

CCCCC(CC)CO (centres undefined)
inactive: [1] -12.4% | [2] -25% | [3] -32.7% | [4] -108% | [5] -16.5% | [6] -20.3%

CN(/N=C/c1ccc(Cl)c(Cl)c1)C1=NCCCCN1
inactive: [1] 1.45% | [2] -13.8% | [3] 2.15% | [4] -6.95% | [5] -15.8% | [6] -2.8%

CC(=Nc1ccc(C)cc1)NNc1nc2ccccc2s1
inactive: [1] 15.1% | [2] -7.3% | [3] 13.2% | [4] -37.2% | [5] 17.3% | [6] 25%

C=CCOc1ccccc1C
inactive: [1] -21.9% | [2] -29.9% | [3] -0.85% | [4] 8.1% | [5] -21.7% | [6] -14.9%

Clc1ccc2c(c1)[nH]c1c2nc2sccn21
inactive: [1] -7.25% | [2] -14.7% | [3] -0.3% | [4] 1.15% | [5] -12.9% | [6] -10.1%

COc1ccc(/C=N/NC(=O)NNC(=O)c2cc([N+](=O)[O-])cc([N+](=O)[O-])c2)cc1OC
inactive: [1] 33.2% | [2] 13.3% | [3] 36.7% | [4] 15.4% | [5] 3.6% | [6] 32.4%

O=C1CCCC(C(Sc2ccccc2)(Sc2ccccc2)Sc2ccccc2)C1 (centres undefined)
active: [6] 81.3%
inactive: [1] 62.2% | [2] 5.1% | [3] 65.2% | [4] 37.6% | [5] 21.9%

Cc1ccc(S(=O)(=O)N/N=C2/CCC(C(C)(C)C)CC2Br)cc1 (centres undefined)
inactive: [1] 3.9% | [2] -2.4% | [3] -6.35% | [4] -2.9% | [5] 17.4% | [6] 2.1%

Cn1cnc2c(=S)nc[nH]c21
inactive: [1] 7.75% | [2] -10% | [3] -25.1% | [4] -9.9% | [5] -8.75% | [6] -20.9%

CCc1nnc2sc3c(Cl)c4nn5c(CC)nnc5sc4c(Cl)c3nn12
inactive: [1] 37.2% | [2] -6.2% | [3] 16.8% | [4] 24.2% | [5] -0.3% | [6] 12.5%

CCN(CC)C(=O)C1CCCCN1 (centres undefined)
inactive: [1] 1.65% | [2] 2.6% | [3] 3.1% | [4] -43.2% | [5] -11% | [6] 6.65%

CCc1nc(N)nc(N)c1-c1ccc(OC)c([N+](=O)[O-])c1
inactive: [1] 3.25% | [2] -14.7% | [3] -27.2% | [4] 24.9% | [5] -21.4% | [6] 7.9%

O=[N+]([O-])c1ccc(N/N=C(\Cc2ccccc2)c2ccccc2)c([N+](=O)[O-])c1
inactive: [1] 6.8% | [2] 2.25% | [3] 6.2% | [4] -20.3% | [5] -5.75% | [6] 2.3%

O=C(NNC(=O)c1ccc(Cl)cc1Cl)c1ccc2ccccc2c1
inactive: [1] 9.4% | [2] -42% | [3] -14.4% | [4] 6% | [5] -0.1% | [6] -0.55%

CCN(CC)C1=CC(=O)OC1OC (centres undefined)
inactive: [1] -9.65% | [2] 12.5% | [3] 2% | [4] 8.1% | [5] 3.05% | [6] -4.2%

CC1C2CCC3(CCC4C5(C)CCCC4(CN(CCO)C5)C3C2)C1O (centres undefined)
inactive: [1] 2.1% | [2] -24.4% | [3] 5.3% | [4] 13.8% | [5] -2.4% | [6] -8.4%

NC(=O)c1nc(C2OC(CO)C(O)C2O)cs1 (centres undefined)
inactive: [1] -0.7% | [2] -1.2% | [3] -2.25% | [4] -27.9% | [5] 6.75% | [6] 0.15%

COC(=O)C(=O)Cc1cccc(OC(C)=O)c1C(=O)OC
inactive: [1] 8.55% | [2] 6.4% | [3] 6.6% | [4] -94% | [5] 9.35% | [6] 2.6%

C=CCOC(=O)NC1C(OC(C)[C@@H](NC(=O)OCc2ccccc2)C(=O)OC(C)(C)C)OC(COC(C)=O)C(OC(C)=O)C1OC(C)=O (some centres undefined)
inactive: [1] -26.9% | [2] -23.8% | [3] -16.4% | [4] 22.1% | [5] -1.55% | [6] -4.15%

c1ccc(CNC2CC3CCC2C3)cc1 (centres undefined)
inactive: [1] -17.6% | [2] -5.5% | [3] -10.8% | [4] -5.15% | [5] -16.4% | [6] -1.3%

CC1(C)OC(C)(C)c2c1nnc(-c1ccccc1[N+](=O)[O-])[n+]2[O-]
inactive: [1] 8.1% | [2] 11.5% | [3] 22.4% | [4] 12.8% | [5] 26.9% | [6] 14.1%

N#CCCCNc1ccccc1
inactive: [1] -19.1% | [2] -15% | [3] -28.4% | [4] -4.9% | [5] -8.6% | [6] -20.6%

CC(NC(=O)NC(C)(C)C)c1ccccc1 (centres undefined)
inactive: [1] 3.05% | [2] -12.9% | [3] -5.05% | [4] -37% | [5] 5.2% | [6] 4.1%

c1cc(CSSCc2ccncc2)ccn1
inactive: [1] -15% | [2] 3.15% | [3] -19.1% | [4] -13.2% | [5] -27.6% | [6] 4.75%

COC1C(/C=C/C(C)=O)OC2OC(C)(C)OC21 (centres undefined)
inactive: [1] 1.7% | [2] 1.35% | [3] 3.85% | [4] -9.45% | [5] 2.3% | [6] -1.55%

CC1=C(CCC(C)CO)OC2CC3C4CCC5CC(O)CCC5(C)C4CCC3(C)C12 (centres undefined)
inactive: [1] -4.5% | [2] -22.6% | [3] -24.7% | [4] -1.9% | [5] -21.1% | [6] -16.4%

COC1/C=C/OC2(C)Oc3c(C)c(O)c4c(c3C2=O)C(N)=C(Nc2ccccc2)C(=NC(=O)C(C)=CC=CC(C)C(O)C(C)C(O)C(C)C(OC(C)=O)C1C)C4=O (centres undefined)
inactive: [1] 15.5% | [2] 45.5% | [3] 41.9% | [4] 46.5% | [5] 16.9% | [6] 39.9%

CCOC(=O)CCC(=O)OCC
inactive: [1] 21.6% | [2] 7.05% | [3] 0% | [4] 16.9% | [5] 9.85% | [6] 10.6%

CCOC(=O)C(Cc1ccc([N+](=O)[O-])cc1)(Cc1ccc([N+](=O)[O-])cc1)C(=O)OCC
inactive: [1] -8.9% | [2] -0.75% | [3] -15.3% | [4] -8.95% | [5] -25.6% | [6] -17.2%

O=C(C[n+]1ccc2ccccc2c1)c1ccc(Br)cc1
inactive: [1] -17.1% | [2] 12.3% | [3] 1.8% | [4] -0.65% | [5] -11.9% | [6] 28.9%

Oc1ccc(Cl)c2cccnc12
active: [1] 98.9% | [2] 99.5% | [3] 99.2% | [4] 97.8% | [5] 99.3% | [6] 97.7%

CCC(C)OC(=O)CC(c1ccccc1)N1CCCCC1 (centres undefined)
inactive: [1] 7.5% | [2] -10.4% | [3] 3% | [4] -26.4% | [5] -0.65% | [6] -4.5%

CCOP(=O)(OCC)C1OCC(O)C(C2OC(P(=O)(OCC)OCC)OCC2O)O1 (centres undefined)
inactive: [1] 7.95% | [2] 4.4% | [3] 2.45% | [4] 0.85% | [5] -1.55% | [6] 7.25%
